Data from PubChem BioAssay (NCATS).
Results filed as inconclusive are left out. Activity calls are given as the source filed them. The call rests on the fitted dose curve; in most records, active means well fitted inhibition curve with a large enough effect; inconclusive means small, poorly fitted or top-dose-only effect; inactive means flat fitted curve, though single readings scatter.

Legend:
Assay in all cases: qHTS profiling for inhibitors of Plasmodium falciparum proliferation (AID 504749); further: nearly all actives have a fitted effect of over 60% in size
Conditions in all cases: P. falciparum in erythrocytes, SYBR Green DNA, 72 h; series mostly up to 28.7 µM
[1] = tested on: CP237
How it was run: (§1)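 P. falciparum-infected erythrocytes (0.3% parasitemia, 2.5% hematocrit) incubated with compound 72 h at 37 C, 5% CO2. Parasite DNA detected by SYBR Green after lysis, overnight at room temperature; normalised to 0.29 uM artemisinin and DMSO.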

[2] = tested on: CP238
How it was run: as §1

[3] = tested on: CP247
How it was run: as §1

[4] = tested on: CP250
How it was run: as §1

[5] = tested on: CP252
How it was run: as §1

[6] = tested on: CP256
How it was run: as §1

[7] = tested on: CP260
How it was run: as §1

[8] = tested on: CP262
How it was run: as §1

[9] = tested on: CP265
How it was run: as §1

[10] = tested on: CP266
How it was run: as §1

Measured: Potency

Cc1cccc(C(=O)O)c1O
inactive: all assays above

CN1CCCN=C1COC(=O)C(O)(c1ccccc1)C1CCCCC1 (stereo not given)
inactive: all assays above

O=C(NCN1CCOCC1)c1cnccn1
inactive: all assays above

CCCCCCCCCCCCCCCCCCO
inactive: all assays above

CC(=O)NS(=O)(=O)c1ccc(N)cc1
inactive: all assays above

Cc1c(Cn2ccnc2)c2ccccc2n1CCC(=O)O
inactive: all assays above

CC1CC(OC(=O)c2ccccc2O)CC(C)(C)C1 (stereo not given)
inactive: all assays above

OCc1ccc(Cl)cc1Cl
inactive: all assays above

O=C(O)c1ccc[n+]([O-])c1
inactive: all assays above

COc1ccc(NS(=O)(=O)c2ccc(N)cc2)nn1
inactive: all assays above

CC(C)(C)C(=O)OCOC(=O)[C@@H]1N2C(=O)[C@@H](NC(=O)[C@H](N)c3ccccc3)[C@H]2SC1(C)C
inactive: all assays above

O=C(O)c1ccc(OCCCOc2ccc(C(=O)O)cc2)cc1
inactive: all assays above

O=C(O)Cc1ccc(CCNS(=O)(=O)c2ccc(Cl)cc2)cc1
inactive: all assays above

O=C1c2ccccc2S(=O)(=O)N1CCCCN1CCN(c2ncccn2)CC1
inactive: all assays above

CCCCCCCC(=O)OCC(O)CO (stereo not given)
inactive: all assays above

Cn1c(=O)c2c(ncn2CCO)n(C)c1=O
inactive: all assays above

C=CCNC(N)=S
inactive: all assays above

Cc1ccccc1N=Nc1ccc(N=Nc2c(O)ccc3ccccc23)c(C)c1
inactive: all assays above

CCN(CC)S(=O)(=O)c1ccc(C(=O)O)cc1
inactive: all assays above

CCCCC1(COC(=O)CCC(=O)O)C(=O)N(c2ccccc2)N(c2ccccc2)C1=O
inactive: all assays above

CCOC(=O)[C@H](CCc1ccccc1)N[C@@H](C)C(=O)N1CCC[C@H]1C(=O)O
inactive: all assays above

Cc1c(NC(=O)c2cccnc2)c(=O)n(-c2ccccc2)n1C
inactive: all assays above

NC(N)=NS(=O)(=O)c1ccc(N)cc1
inactive: all assays above

NS(=O)(=O)c1ccc(NC(=O)CCC(=O)O)cc1
inactive: all assays above

CC(N)CCCC(C)(C)O (stereo not given)
inactive: all assays above

Nc1ccc(S(=O)(=O)c2ccc(N)cc2)cc1
inactive: all assays above

CN(C(=O)c1c(O)c2ccccc2n(C)c1=O)c1ccccc1
inactive: all assays above

O=C1c2cccc(O)c2C(=O)c2c(O)cccc21
inactive: all assays above

CC(C)C[C@@H](N)C(=O)O
inactive: all assays above

COc1nccnc1NS(=O)(=O)c1ccc(N)cc1
inactive: all assays above

CC(=O)SC[C@@H](Cc1ccccc1)C(=O)NCC(=O)OCc1ccccc1
inactive: all assays above

CNc1c2c(nn1C)CCCC2
inactive: all assays above

C[C@@H](N)C(=O)O
inactive: all assays above

Cc1cccc(C)c1NC(=O)CC12CCCN1CCC2
inactive: all assays above

CCN(CC)CC1CCCCN1CC(=O)N1c2ccccc2C(=O)Nc2cccnc21 (stereo not given)
inactive: all assays above

O=C(Cn1ccnc1[N+](=O)[O-])NCCO
inactive: all assays above

CCCOC(=O)c1ccc(N)cc1
inactive: all assays above

O=C(O)Cc1cn(-c2ccccc2)nc1-c1ccc(Cl)cc1
inactive: all assays above

CC1CCc2cc(F)cc3c(=O)c(C(=O)O)cn1c23 (stereo not given)
inactive: all assays above

CC(=O)Oc1cccc(C)c1
inactive: all assays above

O=C(CCBr)N1CCN(C(=O)CCBr)CC1
inactive: all assays above

CCCCOC(=O)c1ccc(N)cc1
inactive: all assays above

Cc1onc(-c2ccccc2)c1-c1ccc(S(N)(=O)=O)cc1
inactive: all assays above

CC(=O)OCC(COC(C)=O)OC(C)=O
inactive: all assays above

O=C(O)Cn1c(C(=O)Nc2nc(-c3ccccc3Cl)cs2)cc2ccccc21
inactive: all assays above

CNCc1ccccc1
inactive: all assays above

CCc1nnc(NS(=O)(=O)c2ccc(N)cc2)s1
inactive: all assays above

Cc1c(I)c(=O)n(-c2ccccc2)n1C
inactive: all assays above

NC(N)=NCCN1CCCCCCC1
inactive: all assays above
